FECH block = inhibitors of human ferrochelatase, primary screen, biochemical, purified FECH, Ni-mesoporphyrin absorbance | calls only at 10 µM (by protocol) | 20,000 compounds, 3.3% hits | Ni-mesoporphyrin absorbance 550 nm | Ferrochelatase, mitochondrial (Homo sapiens), P22830;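 active = enzyme reaction rate more than 3 SD below the solvent-only control wells on the same plate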;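 also: lower slope than DMSO wells means FECH inhibition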
Target sequence (P22830 whole entry, looked up): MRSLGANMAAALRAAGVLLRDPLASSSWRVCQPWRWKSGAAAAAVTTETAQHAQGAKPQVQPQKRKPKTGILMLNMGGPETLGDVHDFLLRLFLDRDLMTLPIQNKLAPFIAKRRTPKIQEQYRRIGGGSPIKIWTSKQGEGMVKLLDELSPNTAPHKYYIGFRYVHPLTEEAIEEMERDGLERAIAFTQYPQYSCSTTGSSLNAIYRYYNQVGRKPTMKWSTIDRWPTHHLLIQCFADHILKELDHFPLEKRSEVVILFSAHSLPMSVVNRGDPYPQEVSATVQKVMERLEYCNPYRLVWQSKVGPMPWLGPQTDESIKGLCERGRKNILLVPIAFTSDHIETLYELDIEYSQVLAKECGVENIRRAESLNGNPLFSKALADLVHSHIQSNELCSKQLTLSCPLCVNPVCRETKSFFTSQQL
An asterisk follows results filed as active. This is one part of a sample in which hits are shown more often than they occur.

Screening CN(C)c1nc2ncnc(SCC(=O)Nc3cccc(Cl)c3)c2s1 returned FECH block inactive.
Screening C=CCNc1cc(CCC)nc2nc(-c3cccnc3)nn12 returned FECH block inactive.
Screening Cc1ccc(Cl)cc1N1CCN(C(=O)c2nc3ccccc3n(C)c2=O)CC1 returned FECH block inactive.
For CCCCN(Cc1nc2nc(C)cc(C)n2n1)S(=O)(=O)c1ccc(C)cc1 the results were FECH block inactive.
Screening Cc1csc(SCC(=O)N2Cc3cnc(CC(C)C)nc3C2)n1 returned FECH block inactive.
`CN(C)c1ccccc1C(=O)N1CCC2(CC1)c1ccccc1[C@@H](N)[C@@H]2O` gave FECH block inactive.
Screening Cc1ccc(N(Cc2nc3nc(C)cc(C)n3n2)C(=O)C2CCCCC2)cc1 returned FECH block inactive.
`Cc1cc(C)nc(N(C)CCCc2cnn(C)c2)n1` gave FECH block inactive.
CCCc1cc(=O)n2[nH]c(CNc3ccccc3CC)nc2n1 was read as FECH block active.
For Cc1ccccc1-c1nc2nc(CNc3cccc(C(F)(F)F)c3)cc(=O)n2[nH]1 the results were FECH block inactive.
`Cc1cc(C)cc(-n2c(CN3CCN(S(=O)(=O)c4cccc5nsnc45)CC3)nc3cccnc32)c1` gave FECH block active.
`COc1ccc(OC)c(S(=O)(=O)NCCn2c(-c3ccccc3)nc3cccnc32)c1` gave FECH block inactive.
For COc1ccc(S(=O)(=O)Nc2cnc(N(CC(C)C)CC(C)C)c(C(=O)O)c2)cc1 the results were FECH block active.
Screening CC(Cc1cnccn1)NC(=O)c1cc(-c2ccccc2)nn1C (configuration not stated) returned FECH block inactive.
`COc1ccc(C2C=C(c3ccccc3)Nc3nc(N4C(=O)c5ccccc5C4=O)nn32)cc1` (configuration not stated) gave FECH block inactive.
COc1nc2ccccc2cc1-c1cc(C)cnc1-n1cnnc1 was read as FECH block inactive.
`O=S(=O)(NCCn1c(-c2ccccc2)nc2cccnc21)c1cccc(Cl)c1` gave FECH block inactive.
For COc1ccc(Cn2c(CN3CCc4ccccc4C3)n[nH]c2=O)cc1 the results were FECH block inactive.
Screening Cc1oc(-c2ccccc2Cl)cc1C(=O)NCCc1cnc[nH]1 returned FECH block active.
COCC(=O)N1CCCN(CCn2c(=O)oc3ccccc32)CC1 was read as FECH block inactive.
O=C(CN1CCCCC1c1cccnc1)NCCc1ccc(Cl)cc1 (configuration not stated) was read as FECH block inactive.
For CCOC(=O)CCc1c(C)nc2nc(CNc3cccc(C)c3)[nH]n2c1=O the results were FECH block active.
Screening COc1ccc(C(=O)N(Cc2nc3nc(C)cc(C)n3n2)c2cccc(Cl)c2)cc1 returned FECH block inactive.
For Cc1ccc(CN(C)C(=O)c2c(C)nc3sccn23)o1 the results were FECH block inactive.
NS(=O)(=O)c1ccc(NC(=O)c2csnn2)cc1 was read as FECH block inactive.
For CCc1cccc(NC(=O)CSc2cc(Oc3cc(C)cc(C)c3)ncn2)c1 the results were FECH block active.
`Cc1cc(N(C)C)nc(Nc2ccc(NC(=O)CC(C)C)cc2)n1` gave FECH block inactive.
For Cc1ccc(C2=CC(c3ccccc3Cl)n3nc(NC(=O)CC(C)C)nc3N2)cc1 (configuration not stated) the results were FECH block active.
`NS(=O)(=O)c1ccc(CCNC(=O)c2cc(-c3ccccc3)on2)cc1` gave FECH block inactive.
O=C(CCC(=O)N1CCN(CC2CCCO2)CC1)NC1CCCC1 (configuration not stated) was read as FECH block active.
Screening COCCNC(=O)C1(C)Cn2c(cc3ccsc32)C(=O)N1Cc1ccccc1C (configuration not stated) returned FECH block active.
Screening CC(C)c1ccc2c(c1)-c1ccccc1S(=O)(=O)N2CC(=O)NCCSC1CCCCC1 returned FECH block inactive.
For COCCNC(=O)C1(C)Cn2c(cc3ccsc32)C(=O)N1CCc1ccccc1 (configuration not stated) the results were FECH block inactive.
For CCc1nc2nc(C)c(NC(=O)Nc3ccc4c(c3)OCCO4)c(=O)n2[nH]1 the results were FECH block inactive.
For COc1cccc(OCC(=O)Nc2cc(N3CCCS3(=O)=O)ccc2C)c1 the results were FECH block inactive.
Screening COc1cccc(NC(=O)NCCn2c(-c3ccncc3)nc3cccnc32)c1 returned FECH block inactive.

Bioassay records as filed in PubChem BioAssay.
